# Test results published in PubChem BioAssay AID602371 (National Center for Advancing Translational Sciences (NCATS), 2012).
# Records with an inconclusive call do not appear. Calls of active or inactive are those of the source. The call rests on the fitted dose curve; in most records, active means well fitted inhibition curve with a large enough effect; inconclusive means small, poorly fitted or top-dose-only effect; inactive means flat fitted curve, though single readings scatter.
# Assay: qHTS Assay for Inhibitors of Bacillus subtilis Sfp phosphopantetheinyl transferase (PPTase): SAR in B subtilis 168
# Settings: Bacillus subtilis 168 growth inhibition
# Source text: The covalent attachment of a phosphopantetheinyl (4'-PP) arm to a variety of synthases and other proteins is a key posttranslational protein modification. The 4'-PP is installed on the proteins post-translationally from coenzyme A (CoA) on a conserved serine residue by action of phosphopantetheinyl transferase (PPTase) enzymes. Phosphopantetheinylation is essential for synthase activity, and removal of the PPTase gene precludes natural product synthesis in microorganisms, or in the case of fatty acid biosynthesis, renders the organism unviable. PPTase enzymes belong to a distinct structural superfamily. Within bacteria, these enzymes are grouped into two classes based upon primary structure, the AcpS-Type and Sfp-Type PPTases.
# Sfp-type PPTases, corresponding to an activator of surfactin production in Bacillus subtilis, are responsible for modifying type I polyketide and nonribosomal peptide synthases of prokaryotes. Sfp-type PPTases are responsible for the activation of a variety of pathogen-associated virulence factors. Among these compounds are toxins such as mycolactone from Mycobacterium ulcerans, siderophores such as vibriobactin from Vibrio cholerae or mycobactin from Mycobacterium tuberculosis, as well as the mycolic acids which form the waxy cell wall of Mycobacteria. The biosyntheses of these natural products are considered attractive targets for drug design.
# In search of small molecule Sfp-PPTase inhibitors, a fluorescence quenching assay was developed for detection of Bacillus subtilis Sfp-PPTase enzymatic activity in a miniaturized high-throughput format. The consensus ybbr acceptor peptide […] was N-terminally labeled with Black Hole Quencher-2 (BHQ-2) and used in combination with rhodamine-labeled coenzyme A as a co-substrate.
# Phosphopantetheinyl transfer is a process essential to cellular viability and maintenance. Cell-permeable and stable compounds acting as PPTase inhibitors are anticipated to be antimicrobial agents in organisms with complimenting genotypes. […] This experiment evaluated a series of test compounds for antimicrobial activity with B. subtilis 168 (genotype: acpS+ and sfp-), a strain that contains a frameshift mutation in the sfp locus and thus requires a functional AcpS gene product for viability. [Mootz HD, 2001] This strain is expected to be sensitized to cell-permeable AcpS inhibitors, and insensitive to Sfp inhibitors.
# NIH Chemical Genomics Center [NCGC]
# NIH Molecular Libraries Probe Centers Network [MLPCN]
# Assay Submitter (PI): Michale Burkart, University of California, San Diego
# Bacillus subtilis 168 is maintained on lysogeny broth (LB) solidified by the addition of 1.5% w/v agar. Single colonies were used to LB medium (2 mL) and shaken overnight at 30 deg C. In the morning, this culture (100 uL) was used to seed a fresh LB medium (10 mL) and was shaken at 30 degC until the culture OD600 reached 0.5. This culture was diluted 1:100 in fresh LB medium to provide the inoculum below.
# Bacterial susceptibility.
# LB medium (2 uL) is dispensed into wells of a sterile white 1536-well plate. Test compounds (23 nL) prepared as serial dilutions in DMSO are added to the plate by pintool transfer. Innoculum (2 uL) is added, the plates are covered with a vented Kalypsys assay lid and incubated at 30 deg C. After 5 h, Bac-Titer Glo (4 uL; Promega Corp, Madison, WI) is added to the plates. They are incubated 10 minutes at room temperature and then the luminescence detected in a ViewLux multimodal plate reader.
row,SMILES,Potency
1,Cc1cc(C)nc(NC(=S)N2CCN(c3ccc(Cl)c(Cl)c3)CC2)c1,37.3 µM (active)
2,COc1ccnc(NC(=S)N2CCN(c3ccc(Cl)cc3Cl)CC2)c1,16.7 µM (active)
3,Cc1ccnc(NC(=S)N2CCN(c3cccc(C(F)(F)F)c3)CC2)c1,14.8 µM (active)
4,Cc1ccnc(NC(=S)Nc2cccc(C(F)(F)F)c2)c1,18.7 µM (active)
5,COc1ccnc(NC(=S)N2CCN(c3cccc(Cl)c3Cl)CC2)c1,13.2 µM (active)
6,FC(F)(F)c1cc(N2CCN(C(=S)Nc3cc(Cl)ccn3)CC2)cc(C(F)(F)F)c1,6.63 µM (active)
7,S=C(Nc1cc(Cl)ccn1)N1CCN(c2cccc(Cl)c2Cl)CC1,16.7 µM (active)
8,Cc1ccnc(NC(=S)N2CCN(c3cc(C(F)(F)F)cc(C(F)(F)F)c3)CC2)c1,14.8 µM (active)
9,Cc1ccnc(NC(=S)N2CC3CN(c4cccc(C(F)(F)F)c4)CC3C2)c1 (centres undefined),8.35 µM (active)
10,COc1ccnc(NC(=S)N2CCN(c3ncc(C(F)(F)F)cc3Cl)CC2)c1,18.7 µM (active)
11,CSC(Cc1ccc(Cl)cc1)C(=O)Nc1ccc(Cl)cc1C(=O)O (centres undefined),23.5 µM (active)
12,Cc1cc(C)nc(NC(=S)N2CCN(c3ccc(Cl)cc3Cl)CC2)c1,33.2 µM (active)
13,Cc1ccnc(NC(=S)N2CCCN(c3cccc(C(F)(F)F)c3)CC2)c1,11.8 µM (active)
14,FC(F)(F)c1cccc(N2CCN(C(=S)Nc3cc(C(F)(F)F)ccn3)CC2)c1,16.7 µM (active)
15,Cc1cc(C)nc(NC(=S)N2CCN(c3cc(Br)cc(C(F)(F)F)c3)CC2)c1,16.7 µM (active)
16,Cc1cc(C)nc(NC(=S)N2CCN(c3ccc([N+](=O)[O-])cc3Cl)CC2)c1,14.8 µM (active)
17,Cc1ccnc(NC(=S)N2CC3CN(c4ncc(C(F)(F)F)cc4Cl)CC3C2)c1 (centres undefined),16.7 µM (active)
18,Cc1cc(C)nc(NC(=S)N2CC3CN(c4ccc(Cl)cc4C(F)(F)F)CC3C2)c1 (centres undefined),11.8 µM (active)
19,Cc1ccnc(NC(=S)N2CCN(c3cccc(N(C)C)c3)CC2)c1,46.9 µM (active)
